A selection: hits, their analogues and other compounds. The true share with any hit is near 4%.
BoNT A protease = BoNT/A light chain protease inhibitors, primary screen, biochemical, flow cytometry, MLPCN library. AID 588499, 2011. inhibition, % at 10 µM. 0.17% of 360,000 active. Botulinum neurotoxin type A light chain protease (Clostridium botulinum A str. ATCC 3502). multiplex microsphere protease substrate cleavage; note: plate controls were buffer without enzyme for full effect and enzyme alone for no effect
BoNT-F LC inh = BoNT/F light chain protease inhibitors, primary screen, biochemical, flow cytometry, MLPCN library. Botulinum neurotoxin type F light chain protease (Clostridium botulinum). Multiplex microsphere protease cleavage assay. inhibition, % at 10 µM. 0.22% of 360,000 active; in the data active = inhibition above about 35%, passing the limit was not always enough; inconclusive = no clear call, values can overlap the other calls; note: plate controls were buffer without enzyme for full effect and enzyme alone for no effect
Anthrax LF inh2 = Bacillus anthracis LF protease inhibitors, primary screen, biochemical, multiplex microsphere, MLPCN library. multiplex microsphere protease cleavage assay. 0.12% of 360,000 active. inhibition, % at 10 µM. Lethal factor (Bacillus anthracis), P15917; note: plate controls were buffer without enzyme for full effect and enzyme alone for no effect
Bead autofluor = counter-screen for toxin protease inhibitors: compound fluorescence. compound autofluorescence counterscreen, microsphere flow cytometry; hits give high values. fluorescence intensity (concentration not given with the values). 3.1% of 360,000 active; in the data active = fluorescence intensity above about 16000; inconclusive = no clear call, values can overlap the other calls
MazEF act = activators of E. coli MazEF toxin-antitoxin RNase, primary screen, biochemical, fluorescence, uHTS. Endoribonuclease toxin MazF (Escherichia coli (strain K12)), P0AE70. FAM/BHQ RNA-DNA oligo cleavage fluorescence, 5 h. activation, % at 20 µM. 0.32% of 350,000 active. AID 504720, 2011; in the data active = activation above about 50%
VHR inh abs = VHR1 phosphatase inhibitors, primary screen, biochemical, absorbance, uHTS. recombinant VHR phosphatase, pNPP absorbance. inhibition, % at 13.3 µM. 0.52% of 290,000 active; in the data active = inhibition above about 50%
An asterisk follows results filed as active; ? = inconclusive; . = not tested or not shown. Cut-off read from the data, not from the text of the source, unless noted: active = inhibition above about 30%; inconclusive = no clear call, values can overlap the other calls; inactive = below that.

SMILES	BoNT A protease	BoNT-F LC inh	Anthrax LF inh2	Bead autofluor	MazEF act	VHR inh abs
O=C(Nc1cccc(O)c1)c1cccc(S(=O)(=O)N2CCCCCC2)c1	2	-4	10	3670	0	25
CN(CC(=O)Nc1cccnc1)S(=O)(=O)c1cc(Cl)ccc1Cl	?	-7	-3	25881*	-1	4
CCc1noc(C)c1C(=O)N1CC(C)OC(C)C1 (centres undefined)	.	.	.	.	-1	11
COc1cccc(C(=O)C2CCCN(C(=O)c3ccccc3Cl)C2)c1 (centres undefined)	10	16	3	3749	5	35
Cc1ccccc1OCC(=O)NC(=S)Nc1ccc(S(=O)(=O)NC2CCCCC2)cc1	-1	-13	-1	5027	5	30
Cc1cc(C(F)(F)F)nn1CCCNC(=O)c1cnccn1	?	0	-2	23254*	-4	5
Cn1cccc1Cc1nnc(SCC(=O)NCc2ccccc2Cl)n1-c1ccc(F)cc1	-1	-4	0	4738	2	17
COc1cccc(Oc2c(C)oc3c(CN4CCCC4)c(O)ccc3c2=O)c1	-1	-2	-2	3718	-13	4
COc1ccc(NC(=O)c2cc(S(=O)(=O)N3CCCCC3)ccc2N2CCCCC2)cn1	-1	-2	1	23676*	2	-5
CC(=O)NC(Cc1cc(C)ccc1C)C(=O)N1CCN(C(=O)c2ccc([N+](=O)[O-])cc2)CC1 (centres undefined)	0	-4	6	4049	5	54*
CCOC(=O)C1CCCN(C(=O)c2ccc(-c3ccccc3Cl)o2)C1 (centres undefined)	.	.	.	.	1	.
COC(=O)C(C)N(C(=O)c1ccc(C(=O)c2ccccc2)cc1)c1c(C)cccc1C (centres undefined)	0	6	-4	11141	2	13
CC1(C)CC(=O)C2=C(C1)N(Cc1ccccc1)C(=O)C2(NC(=O)C(C)(C)C)C(F)(F)F (centres undefined)	-2	-5	-2	24235*	-7	32
CC(C)N1CCc2c(sc(NC(=S)NC(=O)c3ccccc3)c2C#N)C1	32*	-88	-13	2308	37	-5
CSc1ccccc1NC(=S)Nc1ccccc1C(F)(F)F	0	1	-1	19907*	-13	0
Cc1cc(CC(C)C)n(-c2nc3ccccc3c(=O)n2OCC(N)=O)n1	0	?	-4	4378	0	18
COc1ccc(-n2c(O)c(C=NC3CC3)c(=O)[nH]c2=O)cc1	0	1	2	2395	1	12
CCOC(=O)c1ccc2c(c1)N(CC(=O)N1CCCC1)C(=O)C(C)(C)O2	?	-4	-2	23746*	-4	17
CCOC(=O)C1=C(O)c2ccccc2C(=O)/C1=C\c1ccc(C)cc1	1	-18	-2	3339	151*	-1
O=C(CCNC(=O)c1ccc(Br)cc1)NNC(=O)C1COc2ccccc2O1 (centres undefined)	.	.	.	.	1	.
Clc1ccc(/C=C\c2nccc3c2[nH]c2ccccc23)cc1	3	4	4	5871	20	-6
COc1ccc(OC)c(C(=O)COC(=O)c2c(OC)cccc2OC)c1	0	7	-4	3562	0	14
CCc1cccc(Oc2nn[nH]n2)c1	-3	-4	0	24949*	5	23
COc1cccc(CNS(=O)(=O)c2c(C(=O)N3CCCCCC3)c(C)n(C)c2C)c1	10	14	6	3961	7	9
COc1cc(CNCCCN2CCOCC2)cc(Br)c1OCC(=O)N1CCCCC1	10	13	3	18727*	2	36
CCn1c(O)c(/C=N/N=C2CCCCC2)c2cc(C3=NNC(=O)CC3)ccc21	0	-12	-8	5560	-10	-3
C=CC[C@@H](CC(=O)N[C@@H](CO)Cc1ccccc1)C(=O)N[C@H](COC(=O)[C@@H](CC=C)Cc1ccc(F)cc1)Cc1c[nH]c2ccccc12	-1	-1	0	4036	1	.
CN1C(=O)Cc2cc(S(=O)(=O)N3CCN(c4cccc(C(F)(F)F)c4)CC3)ccc21	2	-4	0	5643	3	52*
CN(C)[C@H]1N(C(=O)c2ccc(Br)cc2)N=C2c3ccccc3S(=O)(=O)N21	?	0	-1	19842*	1	6

Source: PubChem
